Measurements reported in the supplement of paper PMC11732987, “Enantioselective OTUD7B fragment discovery through chemoproteomics screening and high-throughput optimisation” (Communications Chemistry, 2025).

Assays:
Assay in all cases: log2 ratio of Biotin-Ahx-Ub-VS probe labelling (fragment/DMSO); higher = less target engagement (more negative = stronger competition), active = hit call of the paper (q ≤ 0.05, log2 ratio ≤ -1)
Settings in all cases: compound concentration: 200 uM; treatment time: 3 h
[1] = target: T1, ALG13 (UniProt Q9NP73)
T1 sequence (whole entry): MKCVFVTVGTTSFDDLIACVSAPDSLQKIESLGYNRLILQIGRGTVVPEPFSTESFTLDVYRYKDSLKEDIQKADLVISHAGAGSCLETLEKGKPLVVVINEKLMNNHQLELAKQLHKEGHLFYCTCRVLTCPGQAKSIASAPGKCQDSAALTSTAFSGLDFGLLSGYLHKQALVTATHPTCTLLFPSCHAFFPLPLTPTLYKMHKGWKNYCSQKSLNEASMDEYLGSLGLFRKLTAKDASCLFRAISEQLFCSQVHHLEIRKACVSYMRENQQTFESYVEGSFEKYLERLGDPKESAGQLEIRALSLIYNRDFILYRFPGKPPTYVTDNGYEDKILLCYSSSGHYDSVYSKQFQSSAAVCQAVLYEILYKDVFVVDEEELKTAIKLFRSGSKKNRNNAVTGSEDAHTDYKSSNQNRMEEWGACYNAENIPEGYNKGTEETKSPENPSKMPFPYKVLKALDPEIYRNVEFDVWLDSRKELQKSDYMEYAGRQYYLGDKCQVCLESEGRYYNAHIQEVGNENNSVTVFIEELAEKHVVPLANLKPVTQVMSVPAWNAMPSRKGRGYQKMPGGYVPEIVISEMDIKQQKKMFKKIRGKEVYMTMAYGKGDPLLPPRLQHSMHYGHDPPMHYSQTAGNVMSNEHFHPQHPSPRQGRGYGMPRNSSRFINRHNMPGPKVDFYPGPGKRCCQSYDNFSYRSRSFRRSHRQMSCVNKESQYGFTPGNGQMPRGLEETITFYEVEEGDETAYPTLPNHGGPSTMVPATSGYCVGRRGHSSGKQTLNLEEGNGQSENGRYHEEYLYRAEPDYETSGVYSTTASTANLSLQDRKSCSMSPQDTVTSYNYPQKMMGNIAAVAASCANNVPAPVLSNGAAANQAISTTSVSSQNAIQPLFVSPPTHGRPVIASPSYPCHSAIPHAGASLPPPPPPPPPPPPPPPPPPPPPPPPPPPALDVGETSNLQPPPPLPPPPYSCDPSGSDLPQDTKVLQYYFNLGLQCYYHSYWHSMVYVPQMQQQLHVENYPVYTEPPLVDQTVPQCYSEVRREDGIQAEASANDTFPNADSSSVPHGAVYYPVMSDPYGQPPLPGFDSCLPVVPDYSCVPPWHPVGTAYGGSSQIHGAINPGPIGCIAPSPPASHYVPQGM
Procedure, shortened: (§1)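 HEK293T lysate (495 µg per sample, in Tris/CHAPS/IGEPAL buffer with protease inhibitors) was exposed in triplicate for 3 h to fragment at 200 µM or to vehicle, then to Biotin-Ahx-Ub-VS at 0.5 µM final for 1 h. Labelled DUBs were enriched on NeutrAvidin, digested with LysC and trypsin, and analysed by diaPASEF LC-MS/MS. Spectronaut label-free quantities were normalised to the global median, and values are average log2 ratios of fragment over vehicle from an unpaired t-test. Only proteins with ≥2 unique peptides were used.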

[2] = target: ATXN3 (UniProt P54252)
Chain of ATXN3 (P54252 whole entry): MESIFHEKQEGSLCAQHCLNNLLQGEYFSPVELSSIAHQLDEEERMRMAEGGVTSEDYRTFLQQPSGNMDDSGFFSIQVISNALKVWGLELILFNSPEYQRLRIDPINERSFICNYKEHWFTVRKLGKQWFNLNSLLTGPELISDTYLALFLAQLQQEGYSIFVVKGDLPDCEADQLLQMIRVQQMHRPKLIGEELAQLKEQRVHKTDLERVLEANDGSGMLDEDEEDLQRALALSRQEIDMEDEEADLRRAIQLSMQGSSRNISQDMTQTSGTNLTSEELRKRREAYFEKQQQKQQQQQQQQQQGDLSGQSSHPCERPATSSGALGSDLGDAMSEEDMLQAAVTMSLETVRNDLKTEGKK
Procedure, shortened: as §1

[3] = target: T2, BAP1 (UniProt Q92560)
T2 sequence (whole entry): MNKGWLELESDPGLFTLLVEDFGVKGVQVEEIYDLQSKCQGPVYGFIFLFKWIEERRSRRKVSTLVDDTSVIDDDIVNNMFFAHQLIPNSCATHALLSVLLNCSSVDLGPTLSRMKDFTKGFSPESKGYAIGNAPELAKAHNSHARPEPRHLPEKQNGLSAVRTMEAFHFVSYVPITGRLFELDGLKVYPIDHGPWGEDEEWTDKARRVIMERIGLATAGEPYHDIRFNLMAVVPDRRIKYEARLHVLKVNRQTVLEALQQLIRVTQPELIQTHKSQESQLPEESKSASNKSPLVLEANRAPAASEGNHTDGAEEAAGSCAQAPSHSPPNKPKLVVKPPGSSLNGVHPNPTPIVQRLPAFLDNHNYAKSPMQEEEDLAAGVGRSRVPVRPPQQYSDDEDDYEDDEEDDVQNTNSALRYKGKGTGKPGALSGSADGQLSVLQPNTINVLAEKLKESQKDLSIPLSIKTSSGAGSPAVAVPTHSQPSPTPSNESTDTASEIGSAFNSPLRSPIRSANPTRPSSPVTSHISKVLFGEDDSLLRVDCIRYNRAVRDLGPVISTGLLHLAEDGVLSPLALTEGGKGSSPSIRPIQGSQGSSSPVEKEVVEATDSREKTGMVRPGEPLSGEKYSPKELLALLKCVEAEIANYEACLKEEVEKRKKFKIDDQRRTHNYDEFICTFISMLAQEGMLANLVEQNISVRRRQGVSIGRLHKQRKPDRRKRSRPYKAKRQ
Procedure, shortened: as §1

[4] = target: EIF3F (UniProt O00303)
Chain of EIF3F (O00303 whole entry): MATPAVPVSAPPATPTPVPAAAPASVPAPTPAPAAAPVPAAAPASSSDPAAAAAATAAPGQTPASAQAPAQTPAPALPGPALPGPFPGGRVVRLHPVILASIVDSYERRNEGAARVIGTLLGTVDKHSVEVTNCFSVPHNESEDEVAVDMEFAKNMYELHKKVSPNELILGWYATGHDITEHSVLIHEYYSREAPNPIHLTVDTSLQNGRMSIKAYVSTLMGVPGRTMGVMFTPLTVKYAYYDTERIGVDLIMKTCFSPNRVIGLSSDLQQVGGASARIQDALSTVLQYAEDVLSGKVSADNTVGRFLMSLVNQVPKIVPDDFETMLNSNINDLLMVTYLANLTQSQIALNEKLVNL
Procedure, shortened: as §1

[5] = target: EIF3H (UniProt O15372)
Chain of EIF3H (O15372 whole entry): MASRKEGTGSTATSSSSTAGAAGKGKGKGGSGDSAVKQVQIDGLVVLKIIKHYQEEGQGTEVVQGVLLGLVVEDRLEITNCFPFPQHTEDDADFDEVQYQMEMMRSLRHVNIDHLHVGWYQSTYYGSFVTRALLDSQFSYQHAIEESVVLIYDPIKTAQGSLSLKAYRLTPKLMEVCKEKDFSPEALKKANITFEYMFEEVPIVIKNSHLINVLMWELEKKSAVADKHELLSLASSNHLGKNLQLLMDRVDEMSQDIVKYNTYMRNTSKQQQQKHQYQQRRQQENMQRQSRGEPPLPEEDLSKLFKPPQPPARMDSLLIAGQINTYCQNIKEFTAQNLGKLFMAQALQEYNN
Procedure, shortened: as §1

[6] = target: T3, FAM105A (UniProt Q9NUU6)
T3 sequence (whole entry): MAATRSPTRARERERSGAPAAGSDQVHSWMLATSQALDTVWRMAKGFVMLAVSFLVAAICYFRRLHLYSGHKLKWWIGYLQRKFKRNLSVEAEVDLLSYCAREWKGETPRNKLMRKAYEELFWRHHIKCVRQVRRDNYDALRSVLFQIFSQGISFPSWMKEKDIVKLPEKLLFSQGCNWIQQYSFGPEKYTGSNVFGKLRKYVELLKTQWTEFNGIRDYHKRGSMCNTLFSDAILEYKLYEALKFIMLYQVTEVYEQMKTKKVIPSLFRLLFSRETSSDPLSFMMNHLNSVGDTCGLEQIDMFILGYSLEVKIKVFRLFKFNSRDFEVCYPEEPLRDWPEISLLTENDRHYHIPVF
Procedure, shortened: as §1

[7] = target: OTUB1 (UniProt Q96FW1)
Chain of OTUB1 (Q96FW1 whole entry): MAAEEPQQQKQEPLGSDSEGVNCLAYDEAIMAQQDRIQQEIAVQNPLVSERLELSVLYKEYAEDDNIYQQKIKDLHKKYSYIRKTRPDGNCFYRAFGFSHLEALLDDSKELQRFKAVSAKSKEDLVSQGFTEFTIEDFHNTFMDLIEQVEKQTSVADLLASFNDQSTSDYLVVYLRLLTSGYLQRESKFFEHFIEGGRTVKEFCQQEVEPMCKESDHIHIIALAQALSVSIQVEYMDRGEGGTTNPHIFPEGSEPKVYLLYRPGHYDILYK
Procedure, shortened: as §1

[8] = target: T4, OTUD4 (UniProt Q01804)
T4 sequence (whole entry): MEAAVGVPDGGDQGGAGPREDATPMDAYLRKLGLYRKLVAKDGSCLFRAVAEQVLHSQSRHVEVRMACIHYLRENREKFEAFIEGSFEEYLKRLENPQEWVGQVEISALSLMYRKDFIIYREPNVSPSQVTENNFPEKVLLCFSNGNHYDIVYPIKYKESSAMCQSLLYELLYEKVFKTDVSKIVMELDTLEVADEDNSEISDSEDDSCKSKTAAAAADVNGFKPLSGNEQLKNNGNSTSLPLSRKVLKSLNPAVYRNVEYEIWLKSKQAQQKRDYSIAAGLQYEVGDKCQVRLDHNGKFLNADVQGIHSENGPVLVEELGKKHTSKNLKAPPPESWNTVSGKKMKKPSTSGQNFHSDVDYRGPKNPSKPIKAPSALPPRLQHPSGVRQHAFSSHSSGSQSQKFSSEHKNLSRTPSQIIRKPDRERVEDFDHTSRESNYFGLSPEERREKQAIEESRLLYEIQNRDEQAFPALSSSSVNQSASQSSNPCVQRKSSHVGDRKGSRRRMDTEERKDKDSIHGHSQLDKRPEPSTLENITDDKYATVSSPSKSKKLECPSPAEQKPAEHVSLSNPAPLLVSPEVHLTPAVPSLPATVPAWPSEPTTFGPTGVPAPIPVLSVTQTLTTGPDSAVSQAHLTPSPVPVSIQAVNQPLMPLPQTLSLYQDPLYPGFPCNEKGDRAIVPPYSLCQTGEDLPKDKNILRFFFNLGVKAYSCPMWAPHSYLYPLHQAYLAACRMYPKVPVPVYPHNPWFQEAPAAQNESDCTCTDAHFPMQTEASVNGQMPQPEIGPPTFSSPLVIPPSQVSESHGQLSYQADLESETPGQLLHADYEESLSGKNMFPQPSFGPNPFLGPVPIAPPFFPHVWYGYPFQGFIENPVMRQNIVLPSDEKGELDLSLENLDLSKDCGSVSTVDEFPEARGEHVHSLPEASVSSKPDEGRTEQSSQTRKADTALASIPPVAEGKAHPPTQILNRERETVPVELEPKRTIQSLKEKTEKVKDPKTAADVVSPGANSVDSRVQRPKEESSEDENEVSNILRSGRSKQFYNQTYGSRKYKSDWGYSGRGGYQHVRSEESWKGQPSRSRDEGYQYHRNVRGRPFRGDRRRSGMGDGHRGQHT
Procedure, shortened: as §1

[9] = target: T5, OTUD5 (UniProt Q96G74)
T5 sequence (whole entry): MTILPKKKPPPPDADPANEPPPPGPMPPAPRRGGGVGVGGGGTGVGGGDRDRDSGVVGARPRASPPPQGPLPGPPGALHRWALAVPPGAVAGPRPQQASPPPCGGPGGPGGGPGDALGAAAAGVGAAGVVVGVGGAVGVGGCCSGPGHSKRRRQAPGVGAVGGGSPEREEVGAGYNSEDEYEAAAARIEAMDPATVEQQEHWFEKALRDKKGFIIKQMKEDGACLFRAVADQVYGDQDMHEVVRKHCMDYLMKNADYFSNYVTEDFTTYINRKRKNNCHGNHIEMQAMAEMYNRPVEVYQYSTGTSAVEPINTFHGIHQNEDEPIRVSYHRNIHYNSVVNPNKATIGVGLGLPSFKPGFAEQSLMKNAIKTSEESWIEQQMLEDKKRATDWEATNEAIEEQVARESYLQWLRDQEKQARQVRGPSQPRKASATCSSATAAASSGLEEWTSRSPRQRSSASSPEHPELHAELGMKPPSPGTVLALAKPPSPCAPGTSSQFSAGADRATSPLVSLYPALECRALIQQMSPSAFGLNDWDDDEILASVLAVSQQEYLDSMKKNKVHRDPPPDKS
Procedure, shortened: as §1

Measured: log2 ratio of Biotin-Ahx-Ub-VS probe labelling

Cc1ccc(CN(CCO)C(=O)CCl)cc1
inactive: [1] 0.163 | [2] -0.225 | [4] 0.0155 | [5] 0.0625 | [6] 0.0195 | [7] -0.0318 | [8] -0.355 | [9] -0.372
active: [3] -1.12
